HepG2 tox-1 – counter-screen for TGF-b inhibitors: cytotoxicity in HepG2 cells. 410,000 compounds, 0.76% hits. AID 588856. HepG2 CAGA-GFP viability, ATP luminescence, 18 h. Potency, µM (top dose mostly 46.1 µM), without a hit: at the highest dose activity change, negative = cytotoxicity, usual class: cytotoxic
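CellTiter-Glo luminescence gave cytotoxicity after 18 hours at 37 degrees C. The cells were HepG2 CAGA-GFP in 1% FBS DMEM, stimulated with 500 pg/mL TGF-beta after compound addition. %Activity was normalised to no-cell wells (complete cell-killing) and DMSO (no toxicity), and curves were fitted and classified.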
TGFb SMAD3 inh – TGF-b pathway inhibition | AID 588855 | HepG2 CAGA-GFP TGF-b/SMAD3 reporter, GFP fluorescence, 18 h; TGF-beta stimulated, 500 pg/mL final | Potency, µM (highest dose often 46.1 µM), for the others: at the top dose activity, negative = inhibition, hits mostly inhibitors | 410,000 compounds, 1.2% hits; further: on the % scale 0 is the no-effect control and ±100 the full control effect; nearly all actives have a fitted effect of over 65% in size
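Using HEPG2 CAGA-GFP reporter cells at 1000 cells/well, we pinned test compounds, stimulated with recombinant TGF-beta (500 pg/mL final) and measured total well GFP after 18 h.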
ATXN viability – viability counter-screen for ATXN expression inhibitors; AID 651635; S2 cells (HEK-293 line with an ATXN2-luciferase reporter) viability, CellTiter-Fluor protease fluorescence, 24 h; 400,000 compounds, 0.49% hits; Potency, µM (highest dose often 56.7 µM), usual class: cytotoxic; further: nearly all actives have a fitted effect of over 40% in size
HT1080NT lethal – kills 2HG-producing HT-1080-NT fibrosarcoma cells | HT-1080-NT fibrosarcoma viability, CellTiter-Glo ATP luminescence, 48 h | Potency, µM (top dose mostly 46.1 µM), inactives show top-dose activity, negative = less viability, actives largely listed as cytotoxic | 360,000 compounds, 1.6% hits | AID 686970;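 further: NT is the 2HG producing partner of a matched IDH1 knockdown line; 0% = DMSO-treated cells and -100% = media-only wells without cells; nearly all actives have a fitted effect of over 55% in size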
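750 cells/well, RPMI + 5% FBS; 2 h settle, compound pin-transfer, 48 h at 37 degrees C. CellTiter-Glo 10 min RT, luminescence. Normalized to DMSO and media-only wells.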
HT1080 IDH1KD tx – kills HT-1080 cells with IDH1 knockdown; HT-1080 IDH1 knockdown viability, ATP luminescence, 48 h; Potency, µM (titrated, usually from 46.1 µM), for the others: top-dose activity, negative = toxicity, most hits filed as cytotoxic; 360,000 compounds, 2% hits; AID 686971;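 further: 0% = DMSO wells and -100% = cell-free medium wells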
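In this qHTS, HT-1080 cells depleted of IDH1 are exposed for 48 h at 37 °C to compound titrations. Toxicity is scored from CellTiter-Glo luminescence, with DMSO as full viability and medium alone as none.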
ATXN2 expr inh – inhibitors of ATXN2 expression; Potency, µM (series often up to 57 µM), for the others: at the top dose activity change, negative = inhibition, hits mostly inhibitors; HEK-293 ATXN2-luciferase reporter, luminescence, 24 h; 360,000 compounds, 0.72% hits; AID 1745845; further: on the % scale 0 is the no-effect control and ±100 the full control effect; nearly all actives have a fitted effect of over 55% in size
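ATXN2-luciferase reporter cells (luciferase flanked by upstream and downstream ATXN2 gene portions) were treated 24 h at 37 °C with compounds at up to 57 uM. SteadyGlo luminescence gave expression; GF-AFC fluorescence gave viability.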
TGFb confirm – TGF-b pathway inhibition, cherry-pick retest | shares compounds with TGFb SMAD3 inh | 1,600 compounds, 63% hits | HepG2 CAGA-GFP TGF-b reporter, GFP fluorescence, 18 h; cells stimulated with TGF-beta, 500 pg/mL | Potency, µM (doses to about 46.1 µM), for the others: top-dose activity, negative = inhibition, hits mostly inhibitors | AID 720534; further: on the % scale 0 is the no-effect control and ±100 the full control effect; nearly all actives have a fitted effect of over 65% in size
HepG2 tox-2 – HepG2 cytotoxicity, TGF-b inhibitor counterscreen; shares compounds with TGFb SMAD3 inh; Potency, µM (doses to about 46.1 µM), for the others: at the top dose activity, negative = cytotoxicity, hits mostly inhibitors; 1,600 compounds, 27% hits; HepG2 CAGA-GFP viability, ATP luminescence, 18 h; cells stimulated with TGF-beta, 500 pg/mL; further: on the % scale 0 is the no-effect control and ±100 the full control effect; nearly all actives have a fitted effect of over 70% in size
TGFb CCL64 inh – TGF-b inhibition, CCL64 orthogonal assay | shares compounds with TGFb SMAD3 inh | CCL64 CAGA-GFP reporter, TGF-b stimulated, GFP fluorescence, 18 h | Potency, µM (top dose mostly 46.1 µM), without a hit: top-dose activity, negative = inhibition, most hits filed as inhibitors | 1,600 compounds, 41% hits | AID 720536; further: nearly all actives have a fitted effect of over 65% in size
TGFb COP inh – TGF-b inhibition validated with COP promoter; AID 720537; Potency, µM (highest dose often 46.1 µM), for inactives: at the highest dose activity, negative = inhibition, most hits filed as inhibitors; HepG2 COP-GFP TGF-b reporter, GFP fluorescence, 18 h; cells stimulated by added recombinant TGF-beta; shares compounds with TGFb SMAD3 inh; 1,600 compounds, 3% hits; further: nearly all actives have a fitted effect of over 70% in size
Active calls of the source: *; i = inactive; ? = inconclusive; / = no result shown; [ ] = another dose, or the depositor's remark. Only some compounds are listed: those with a hit (about 3.9% of all), similar ones and a draw of the others. The call rests on the fitted dose curve; in most records, active means well fitted curve in the direction sought with a large enough effect; inconclusive means small, poorly fitted or top-dose-only effect, or another doubt; inactive means no such curve, though single readings can be large; an effect the other way counts as inactive or inconclusive. Potency means the concentration at half of the fitted maximal effect.

SMILES	HepG2 tox-1	TGFb SMAD3 inh	ATXN viability	HT1080NT lethal	HT1080 IDH1KD tx	ATXN2 expr inh	TGFb confirm	HepG2 tox-2	TGFb CCL64 inh	TGFb COP inh
COc1cc(C2Oc3ccccc3C=C2[N+](=O)[O-])cc(OC)c1OC (stereo unspecified)	5.6µM*	3.2µM*	16µM*	5.8µM*	5.8µM*	/	21µM*	18µM*	4.1µM*	?
CSc1ccc(CCNC(=O)CCc2c(C)nc3ncnn3c2C)cc1	-11%	-8%	i	/	/	7%	/	/	/	/
CC(=O)Oc1ccccc1C(=O)C=Cc1cccc([N+](=O)[O-])c1	-31%	7.1µM*	/	?	16µM*	?	10µM*	?	5.8µM*	?
CCn1c(/C=C/c2cc(Br)ccc2O)nc2ccccc2c1=O	-43%	10µM*	i	-18%	-23%	?	?	?	-3%	24%
CCOc1ccccc1NC(=O)c1nc(S(=O)(=O)Cc2ccccc2)ncc1Cl	6.3µM*	5µM*	8.9µM*	3%	-5%	/	2.9µM*	5.8µM*	4.6µM*	7.3µM*
COc1cc(Cl)ccc1OCc1cc(C(=O)N(C)Cc2cccc3cnccc23)no1	-39%	11µM*	i	?	?	2%	15µM*	?	?	14%
COc1cc(OC)cc(-c2c(-c3cccs3)c3cc(-c4cnc(OC)nc4)ccc3n2C)c1	-16%	?	i	-1%	-2%	0%	?	-3%	-11%	-18%
Cc1ccccc1C(=O)Nc1sc(C)c(C)c1C(=O)c1ccccc1	-21%	?	i	13%	5%	-3%	/	/	/	/
CCC(=O)NC(Nc1sc2c(c1C(=O)OC)CCC2)C(Cl)(Cl)Cl (stereo unspecified)	9%	11µM*	i	1%	1%	-17%	21µM*	-10%	?	-27%
COCCNc1nc(NCc2ccccc2)nc2ccsc12	-23%	2.5µM*	i	-29%	0%	-8%	3.7µM*	?	4.1µM*	57%
COc1ccc(CC(=O)NCc2nn(-c3ccccc3)nc2C)cc1OC	-34%	-18%	i	-5%	0%	/	/	/	/	/
COc1ccc(-c2cccc(-c3cc(=O)oc4cc(OC)cc(OC)c34)c2)cc1	3%	1.4µM*	i	?	0.58µM*	6%	1.6µM*	-1%	1.5µM*	-25%
COC(=O)c1ccc(C(=O)NC2CCSc3ccccc32)cc1 (stereo unspecified)	-40%	-2%	i	0%	0%	0%	/	/	/	/
O=C(COc1ccccc1)N[C@@H]1c2ccccc2CC[C@H]1OCc1ccccc1	-23%	16µM*	i	-28%	?	-37%	?	?	18µM*	36%
COc1nc(Nc2nc3ccccc3c(=O)[nH]2)nc2ccc(C)cc12	-3%	5.6µM*	?	1.3µM*	1.3µM*	50%	4.1µM*	4.1µM*	1.5µM*	29%
O=[N+]([O-])c1cccc(S(=O)(=O)Nc2nc3ccccc3nc2Nc2cccc(S(=O)(=O)N3CCCCC3)c2)c1	-32%	4.5µM*	?	?	?	?	3.3µM*	6.5µM*	2.9µM*	1%
COc1ccc(/C=C2\COc3ccccc3C2=O)cc1OC	1%	16µM*	i	12µM*	18µM*	4%	?	?	18µM*	6%
O=C(NCC1(N2CCCCC2)CCCCC1)c1ccc(-n2cc(NC(=O)c3cccnc3)cn2)cc1	/	/	i	/	/	/	/	/	/	/
CCN=C1SC(CC(=O)NCC)C(=O)N1CC (stereo unspecified)	-3%	16%	i	9%	2%	3%	/	/	/	/
COc1cc(OC)c(OC)cc1CN1CCc2nc(Nc3ccc4c(c3)OCCO4)ncc2C1	-12%	-21%	/	/	/	-1%	/	/	/	/
c1ccc(Nc2nc(NCc3ccco3)nc3nccnc23)cc1	/	/	/	18%	17%	/	/	/	/	/
COc1ccccc1CNS(=O)(=O)c1ccc2c(c1)CC(C)N2C(=O)C1CC1 (stereo unspecified)	-73%	?	?	?	-26%	/	/	/	/	/
CC(C)(C)OC(=O)NCCc1nnc(SCc2cccc(Cl)c2)o1	-60%	7.9µM*	i	-8%	-1%	-20%	-5%	-10%	10%	-11%
CCc1cccc(-n2c(=O)c3cccnc3n2CC(=O)NCc2ccccc2Cl)c1	4%	1%	/	/	/	/	/	/	/	/

Assay outcomes from PubChem BioAssay.
